Laboratory results published in PubChem BioAssay (Tox21).
“And” between values parts separate entries of the source, which are not always exact repeats. Equal values may be shown once. Records with an inconclusive call do not appear. Some compounds were tested as several samples or in several runs, with calls that do not always agree. The source made the active and inactive calls. Unless noted, calls come from the whole dose curve; as a rule, active = well fitted curve in the direction sought with a large enough effect in the repeat runs; inconclusive = weak or mixed curves; inactive = no such curve, though single readings can be large; an effect the other way counts as inactive or inconclusive.

Tests used:
[1] = qHTS assay to identify small molecule agonists of the TGF-beta/Smad signaling pathway - cell viability counter screen (AID 1346829); note: top concentration of the series differs between compounds; % is set by controls: 0 for no effect and ±100 for the full control effect; nearly all actives have a fitted effect of over 45% in size
In short: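 In parallel with the Smad reporter read, viability of HEK 293T cells stably carrying SBE-bla is quantified by ATP luminescence following 5 hr compound treatment.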

[2] = qHTS assay to identify small molecule agonists of the TGF-beta/Smad signaling pathway (AID 1346859; active = well fitted activation curve with a large enough effect in the signal ratio in the repeat runs, not every such curve was filed as active; the % refers to the signal ratio; note: series mostly up to about 77 µM; % is set by controls: 0 for no effect and ±100 for the full control effect)
In short: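 Each well held 4,000 SBE-bla HEK 293T cells incubated overnight before compound addition; 5 hr later the cleavable FRET substrate went on for 2 hr at room temperature, and fluorescence was read at two emissions.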

[3] = target: Thyrotropin-releasing hormone receptor (Homo sapiens) (UniProt P34981); assay: qHTS assay to identify small molecule antagonists of the thyrotropin-releasing hormone receptor (TRHR) signaling pathway (AID 1346877; active = well fitted inhibition curve with a large enough effect in the repeat runs, not every such curve was filed as active; note: series mostly up to about 51 µM; % is set by controls: 0 for no effect and ±100 for the full control effect)
Thyrotropin-releasing hormone receptor (Homo sapiens), sequence (P34981 whole entry, looked up): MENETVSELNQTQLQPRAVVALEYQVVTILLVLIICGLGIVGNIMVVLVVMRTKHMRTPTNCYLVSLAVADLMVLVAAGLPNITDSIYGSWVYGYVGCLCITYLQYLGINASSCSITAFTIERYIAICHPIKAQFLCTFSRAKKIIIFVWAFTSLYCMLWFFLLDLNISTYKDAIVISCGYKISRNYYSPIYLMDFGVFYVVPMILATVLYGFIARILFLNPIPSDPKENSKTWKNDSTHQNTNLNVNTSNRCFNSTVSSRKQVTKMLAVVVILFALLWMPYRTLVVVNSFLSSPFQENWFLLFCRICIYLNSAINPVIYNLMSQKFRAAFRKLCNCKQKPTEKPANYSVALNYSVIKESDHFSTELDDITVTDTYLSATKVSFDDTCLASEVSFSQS
In short: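 TRHR-expressing HEK293 cells loaded with calcium dye for 2 h at 37 C; compounds pre-incubated 5 min at room temperature before TRH challenge at 1 nM final. Intracellular calcium fluorescence read kinetically for 3 min; 15 concentrations in triplicate.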

[4] = target: Thyrotropin-releasing hormone receptor (Homo sapiens) (UniProt P34981); assay: qHTS assay to identify small molecule agonists of the thyrotropin-releasing hormone receptor (TRHR) signaling pathway (AID 1346891; calls by dose curve; note: series mostly up to about 58 µM; % is set by controls: 0 for no effect and ±100 for the full control effect)
In short: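 Screening of agonists relied on calcium signalling in HEK293 cells expressing human TRHR: dye loading 2 h at 37 °C preceded compound addition and a 3-min fluorescence time course.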

[5] = Human pregnane X receptor (PXR) small molecule agonists, qHTS cell viability counter screen (AID 1346977); note: % is set by controls: 0 for no effect and ±100 for the full control effect; nearly all actives have a fitted effect of over 50% in size
In short: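 Tox21 qHTS format; PXR-Luc HepG2, 2,000/well, charcoal-stripped FBS 5%. Cpd exposure 24hr. Read: CellTiter-Fluor fluorescence, multiplexed with luciferase.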

[6] = Caspase-3/7 induction in HepG2 cells by small molecules, qHTS assay (AID 1346978); note: nearly all actives have a fitted effect of over 15% in size; note: potency is the fitted concentration of half-maximal effect
In short: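 Wild-type HepG2 cells (2,000/well) were settled 5 h at 37 C, 5% CO2, then exposed to compounds in DMSO for 17 h. Caspase-3/7 activity was read by luminescence 30 min after adding Caspase-Glo 3/7 reagent at room temperature.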

[7] = Caspase-3/7 induction in CHO-K1 cells by small molecules, qHTS assay (AID 1346980); note: % is set by controls: 0 for no effect and ±100 for the full control effect; nearly all actives have a fitted effect of over 15% in size
In short: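 Wild-type cells were seeded at 1,500 per well and settled 5 hr at 37 C, 5% CO2, then exposed to DMSO-dissolved compounds for 17 hr. Caspase-Glo 3/7 reagent was added, and luminescence was read after 30min at room temperature.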

[8] = Caspase-3/7 induction in HepG2 cells by small molecules, qHTS cell viability counter screen (AID 1346981); note: nearly all actives have a fitted effect of over 30% in size; note: potency is the fitted concentration of half-maximal effect
In short: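 Wild-type HepG2 cells, 2,000/well, settled 5 hr at 37 C, 5% CO2 before compound addition. Viability read by CellTiter-Fluor fluorescence, reagent added after 16 hr compound exposure, then 1 hr at 37C, in the same wells as the caspase read.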

[9] = target: Nuclear receptor subfamily 1 group I member 2 (Homo sapiens) (UniProt O75469); assay: Human pregnane X receptor (PXR) small molecule agonists, qHTS assay (AID 1346982); note: nearly all actives have a fitted effect of over 35% in size; note: potency is the fitted concentration of half-maximal effect; for activation: % is set by controls: 0 for no effect and ±100 for the full control effect
Nuclear receptor subfamily 1 group I member 2 (Homo sapiens), sequence (O75469 whole entry, looked up): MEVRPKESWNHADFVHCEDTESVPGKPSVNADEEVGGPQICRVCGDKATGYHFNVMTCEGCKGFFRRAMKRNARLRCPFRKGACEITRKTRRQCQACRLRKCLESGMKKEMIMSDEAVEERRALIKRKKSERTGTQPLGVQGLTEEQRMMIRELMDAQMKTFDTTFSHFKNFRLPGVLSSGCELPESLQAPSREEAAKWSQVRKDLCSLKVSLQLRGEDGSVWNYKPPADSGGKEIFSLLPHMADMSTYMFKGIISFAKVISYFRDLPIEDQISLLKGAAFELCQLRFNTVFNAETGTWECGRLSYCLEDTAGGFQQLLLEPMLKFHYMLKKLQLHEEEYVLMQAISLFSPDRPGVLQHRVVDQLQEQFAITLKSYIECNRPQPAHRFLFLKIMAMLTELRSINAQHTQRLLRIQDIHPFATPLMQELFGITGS
In short: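 PXR-Luc HepG2 reporter cells (CYP3A4-driven luciferase) in 5% charcoal-stripped FBS medium, plated 5 h before compound addition, then treated 24 h at 37C. Luciferase read by ONE-Glo luminescence after 30 min at room temperature.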

[10] = target: Nuclear receptor subfamily 1 group I member 2 (Homo sapiens) (UniProt O75469); assay: Human pregnane X receptor (PXR) activation by small molecules, qHTS assay (AID 1346985); note: potency is the fitted concentration of half-maximal effect; nearly all actives have a fitted effect of over 40% in size
In short: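 DPX-2 cells (HepG2 co-transfected with a PXR response element and a CYP3A4-promoter luciferase construct) were seeded at 2,000 per well, rested 5 hr at 37C, then exposed to DMSO-dissolved compounds for 24 hr. Activation was read as luciferase luminescence.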

[11] = target: Cytochrome P450 2D6 (Homo sapiens) (UniProt P10635); assay: Cytochrome P450 Family 2 Subfamily D Member 6 (CYP2D6) small molecule antagonists: luciferase reporter qHTS assay (AID 1671196); note: nearly all actives have a fitted effect of over 50% in size; note: potency is the fitted concentration of half-maximal effect
Cytochrome P450 2D6 (Homo sapiens), sequence (P10635 whole entry, looked up): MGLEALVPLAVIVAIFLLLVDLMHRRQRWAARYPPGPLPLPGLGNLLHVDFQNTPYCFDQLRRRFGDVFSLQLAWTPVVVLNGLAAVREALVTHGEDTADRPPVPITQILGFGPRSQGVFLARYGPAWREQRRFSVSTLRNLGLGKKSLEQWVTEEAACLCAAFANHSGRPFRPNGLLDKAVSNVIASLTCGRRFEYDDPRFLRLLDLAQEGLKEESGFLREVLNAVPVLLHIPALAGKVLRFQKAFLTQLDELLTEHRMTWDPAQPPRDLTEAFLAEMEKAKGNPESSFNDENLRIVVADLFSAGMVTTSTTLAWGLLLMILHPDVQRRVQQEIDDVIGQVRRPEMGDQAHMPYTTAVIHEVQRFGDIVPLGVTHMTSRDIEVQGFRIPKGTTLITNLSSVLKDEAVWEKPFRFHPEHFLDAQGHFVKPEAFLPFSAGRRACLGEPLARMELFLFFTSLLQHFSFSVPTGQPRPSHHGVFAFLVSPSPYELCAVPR
In short: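 Cell-free P450-Glo system: CYP2D6 with proluciferin substrate was pre-incubated with compound for 10 min, then reacted with NADPH regeneration for 1 h at room temperature. Luciferin product was detected after 20 min, and data were reported as relative luminescence units.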

[12] = target: Cytochrome P450 2C19 (Homo sapiens) (UniProt P33261); assay: Cytochrome P450 Family 2 Subfamily C Member 19 (CYP2C19) small molecule antagonists: luciferase reporter qHTS assay (AID 1671197); note: nearly all actives have a fitted effect of over 65% in size; note: potency is the fitted concentration of half-maximal effect
Cytochrome P450 2C19 (Homo sapiens), sequence (P33261 whole entry, looked up): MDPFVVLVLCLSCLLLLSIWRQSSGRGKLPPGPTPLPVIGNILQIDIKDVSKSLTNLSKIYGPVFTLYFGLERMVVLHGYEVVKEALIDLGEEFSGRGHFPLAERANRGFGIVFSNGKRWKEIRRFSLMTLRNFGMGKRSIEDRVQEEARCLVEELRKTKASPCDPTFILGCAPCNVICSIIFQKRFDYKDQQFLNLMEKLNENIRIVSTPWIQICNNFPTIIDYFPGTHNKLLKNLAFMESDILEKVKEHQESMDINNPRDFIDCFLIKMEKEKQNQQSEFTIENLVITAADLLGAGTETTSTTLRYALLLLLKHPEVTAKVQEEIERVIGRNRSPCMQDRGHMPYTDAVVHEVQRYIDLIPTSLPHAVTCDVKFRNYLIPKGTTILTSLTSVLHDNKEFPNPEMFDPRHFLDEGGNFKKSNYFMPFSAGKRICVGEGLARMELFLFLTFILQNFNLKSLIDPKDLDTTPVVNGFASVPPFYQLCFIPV
In short: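 Compounds were tested on CYP2C19 activity via proluciferin conversion to luciferin. The 37C, 1 h reaction followed NADPH addition; detection reagent stopped it.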

[13] = target: Cytochrome P450 2C9 (Homo sapiens) (UniProt P11712); assay: Cytochrome P450 Family 2 Subfamily C Member 9 (CYP2C9) small molecule antagonists: luciferase reporter qHTS assay (AID 1671198); note: nearly all actives have a fitted effect of over 50% in size; note: potency is the fitted concentration of half-maximal effect
Cytochrome P450 2C9 (Homo sapiens), sequence (P11712 whole entry, looked up): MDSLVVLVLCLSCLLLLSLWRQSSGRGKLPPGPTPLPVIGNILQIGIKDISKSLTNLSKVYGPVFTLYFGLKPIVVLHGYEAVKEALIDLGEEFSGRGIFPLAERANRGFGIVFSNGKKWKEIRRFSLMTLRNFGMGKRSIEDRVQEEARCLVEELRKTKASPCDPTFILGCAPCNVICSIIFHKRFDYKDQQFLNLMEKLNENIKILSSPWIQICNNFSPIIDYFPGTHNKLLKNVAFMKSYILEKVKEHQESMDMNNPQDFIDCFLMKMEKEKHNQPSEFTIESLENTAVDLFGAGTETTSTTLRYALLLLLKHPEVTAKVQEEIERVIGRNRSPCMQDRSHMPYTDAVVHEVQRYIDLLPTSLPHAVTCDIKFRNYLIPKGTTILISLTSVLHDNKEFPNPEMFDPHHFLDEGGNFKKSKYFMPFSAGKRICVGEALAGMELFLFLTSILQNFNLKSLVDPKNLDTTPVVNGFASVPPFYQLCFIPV
In short: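 CYP2C9 activity was measured with a P450-Glo proluciferin substrate. Enzyme–substrate mix was held with compound for 10 min at room temperature, then NADPH regeneration solution was added for 1 h at 37C. Luciferin product was read as luminescence.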

[14] = target: Cytochrome P450 1A2 (Homo sapiens) (UniProt P05177); assay: Cytochrome P450 Family 1 Subfamily A Member 2 (CYP1A2) small molecule antagonists: luciferase reporter qHTS assay (AID 1671199); note: nearly all actives have a fitted effect of over 50% in size; note: potency is the fitted concentration of half-maximal effect
Cytochrome P450 1A2 (Homo sapiens), sequence (P05177 whole entry, looked up): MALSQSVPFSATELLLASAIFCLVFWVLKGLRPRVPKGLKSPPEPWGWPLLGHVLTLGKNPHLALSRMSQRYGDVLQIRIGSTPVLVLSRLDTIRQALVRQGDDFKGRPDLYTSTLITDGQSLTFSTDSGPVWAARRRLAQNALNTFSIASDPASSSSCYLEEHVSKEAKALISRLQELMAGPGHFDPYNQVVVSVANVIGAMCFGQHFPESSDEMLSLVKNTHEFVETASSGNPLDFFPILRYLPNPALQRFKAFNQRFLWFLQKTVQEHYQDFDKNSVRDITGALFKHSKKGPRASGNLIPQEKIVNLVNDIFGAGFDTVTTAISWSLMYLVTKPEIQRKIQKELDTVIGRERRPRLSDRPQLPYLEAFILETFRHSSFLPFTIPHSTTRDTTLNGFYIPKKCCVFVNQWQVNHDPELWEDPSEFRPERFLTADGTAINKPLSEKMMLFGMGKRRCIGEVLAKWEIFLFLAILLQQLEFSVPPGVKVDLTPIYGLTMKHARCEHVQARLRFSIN
In short: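 P450-Glo CYP1A2 enzyme–proluciferin substrate mix with compound 10 min at room temperature, then NADPH regeneration 1 h at room temperature. Luciferin detection reagent added, luminescence read after 20 min; furafylline positive control.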

[15] = target: Voltage-gated inwardly rectifying potassium channel KCNH2 (Homo sapiens) (UniProt Q12809); assay: Human Ether-a-go-go-Related Gene (hERG) channel small molecule antagonists: fluorescence cell-based qHTS assay (AID 1671200)
Voltage-gated inwardly rectifying potassium channel KCNH2 (Homo sapiens), sequence (Q12809 whole entry, looked up): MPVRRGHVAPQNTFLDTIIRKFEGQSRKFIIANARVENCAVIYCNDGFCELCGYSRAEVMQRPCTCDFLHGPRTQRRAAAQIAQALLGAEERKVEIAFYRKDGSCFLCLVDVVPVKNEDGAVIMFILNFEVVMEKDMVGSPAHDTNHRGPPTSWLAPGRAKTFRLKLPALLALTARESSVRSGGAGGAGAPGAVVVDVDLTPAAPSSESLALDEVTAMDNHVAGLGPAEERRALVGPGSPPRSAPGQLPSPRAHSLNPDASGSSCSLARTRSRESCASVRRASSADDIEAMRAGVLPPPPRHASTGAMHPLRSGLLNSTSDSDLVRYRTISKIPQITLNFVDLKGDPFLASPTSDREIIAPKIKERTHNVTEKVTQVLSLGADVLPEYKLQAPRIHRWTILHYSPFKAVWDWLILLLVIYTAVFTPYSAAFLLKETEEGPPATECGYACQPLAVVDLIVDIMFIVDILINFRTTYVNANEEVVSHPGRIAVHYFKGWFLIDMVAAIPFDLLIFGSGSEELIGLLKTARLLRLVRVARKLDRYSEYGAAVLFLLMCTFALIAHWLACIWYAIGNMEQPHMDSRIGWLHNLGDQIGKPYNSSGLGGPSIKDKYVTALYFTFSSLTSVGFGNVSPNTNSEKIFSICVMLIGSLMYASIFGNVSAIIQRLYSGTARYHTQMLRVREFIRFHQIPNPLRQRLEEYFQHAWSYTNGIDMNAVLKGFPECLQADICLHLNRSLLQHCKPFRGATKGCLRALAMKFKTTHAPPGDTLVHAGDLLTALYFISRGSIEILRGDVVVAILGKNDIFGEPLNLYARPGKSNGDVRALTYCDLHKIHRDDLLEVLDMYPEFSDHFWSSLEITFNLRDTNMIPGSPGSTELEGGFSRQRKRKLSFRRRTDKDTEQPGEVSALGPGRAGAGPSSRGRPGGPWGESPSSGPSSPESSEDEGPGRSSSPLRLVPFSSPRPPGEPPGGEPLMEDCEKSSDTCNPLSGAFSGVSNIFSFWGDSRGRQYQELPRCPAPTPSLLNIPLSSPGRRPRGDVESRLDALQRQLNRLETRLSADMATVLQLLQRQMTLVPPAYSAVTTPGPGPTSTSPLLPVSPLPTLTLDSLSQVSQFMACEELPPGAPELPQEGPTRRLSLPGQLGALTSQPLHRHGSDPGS
In short: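 Kinetic two-minute fluorescence traces, sampled at 1 s, were collected following thallium stimulus of U2OS cells (1000 per well) that had been cultured overnight at 37 C and loaded with FluxOR II.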

[16] = target: Cytochrome P450 3A4 (Homo sapiens) (UniProt P08684); assay: Cytochrome P450 Family 3 Subfamily A Member 4 (CYP3A4) small molecule antagonists: luciferase reporter qHTS assay (AID 1671201); note: nearly all actives have a fitted effect of over 50% in size; note: potency is the fitted concentration of half-maximal effect
Cytochrome P450 3A4 (Homo sapiens), sequence (P08684 whole entry, looked up): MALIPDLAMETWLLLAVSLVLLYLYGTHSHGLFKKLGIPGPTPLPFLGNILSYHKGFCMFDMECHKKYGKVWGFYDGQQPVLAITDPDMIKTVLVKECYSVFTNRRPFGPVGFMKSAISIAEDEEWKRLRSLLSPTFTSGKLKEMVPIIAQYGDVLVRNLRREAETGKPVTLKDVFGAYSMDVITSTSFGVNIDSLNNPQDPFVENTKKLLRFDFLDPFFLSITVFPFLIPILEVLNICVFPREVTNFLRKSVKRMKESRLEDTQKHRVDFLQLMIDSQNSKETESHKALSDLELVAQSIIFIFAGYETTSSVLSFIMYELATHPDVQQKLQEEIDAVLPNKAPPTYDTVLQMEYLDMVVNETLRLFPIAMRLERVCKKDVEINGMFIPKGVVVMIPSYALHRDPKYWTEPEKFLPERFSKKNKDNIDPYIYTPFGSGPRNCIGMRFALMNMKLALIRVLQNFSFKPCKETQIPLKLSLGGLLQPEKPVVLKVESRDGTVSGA
In short: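 Proluciferin-to-luciferin conversion by CYP3A4, NADPH-regenerated, 1 h RT; luminescence read as RLU. Ketoconazole as control.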

[17] = Caspase-3/7 induction in CHO-K1 cells by small molecules, qHTS cell viability counter screen (AID 1346979); note: % is set by controls: 0 for no effect and ±100 for the full control effect; nearly all actives have a fitted effect of over 35% in size
In short: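 CellTiter-Fluor viability check, qHTS format: wild-type CHO-K1, 16hr compound treatment, 1hr reagent incubation, fluorescence read.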

[18] = target: Nuclear receptor subfamily 1 group I member 2 (Rattus norvegicus) (UniProt Q9R1A7); assay: Rat pregnane X receptor (rPXR) activation by small molecules, qHTS assay (AID 1346983); settings: rPXR luciferase reporter cells, One-Glo luminescence, 24 h; max activation: stronger effect = higher value; note: nearly all actives have a fitted effect of over 20% in size; note: potency is the fitted concentration of half-maximal effect
Nuclear receptor subfamily 1 group I member 2 (Rattus norvegicus), sequence (Q9R1A7 whole entry, looked up): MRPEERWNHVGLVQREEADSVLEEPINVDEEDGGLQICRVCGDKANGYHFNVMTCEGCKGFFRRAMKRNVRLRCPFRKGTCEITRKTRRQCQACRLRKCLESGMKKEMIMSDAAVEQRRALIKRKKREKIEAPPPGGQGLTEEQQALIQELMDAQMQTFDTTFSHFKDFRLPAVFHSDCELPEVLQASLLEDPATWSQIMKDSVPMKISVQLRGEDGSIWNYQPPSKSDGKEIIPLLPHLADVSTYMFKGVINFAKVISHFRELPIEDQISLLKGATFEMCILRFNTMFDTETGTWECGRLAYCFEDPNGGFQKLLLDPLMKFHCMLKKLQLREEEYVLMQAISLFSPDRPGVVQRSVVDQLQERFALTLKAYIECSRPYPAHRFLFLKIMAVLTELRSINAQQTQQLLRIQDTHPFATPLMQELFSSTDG
In short: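 Cell-based rPXR luciferase reporter assay, 2,000 cells per well, rested 5hr at 37 C before compound addition in DMSO, then 24 hr at 37 C. One-Glo reagent was added and luminescence read after 30 min at room temperature.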

CCCCC(CC)COC(=O)C(C#N)=C(c1ccccc1)c1ccccc1 (stereo not given)
active: Potency [9] 13.7 µM and 10.6 µM | Potency [10] 10 µM | Potency [11] 5.03 µM and 5.49 µM | Potency [12] 7.1 µM | Potency [13] 2.83 µM and 3.09 µM | Potency [14] 31.7 µM
inactive: Potency [1] | outcome [2] | Potency [3] | outcome [4] | Potency [5] | Potency [6] | outcome [7] | Potency [8] | outcome [15]

Oc1cccc2ccccc12
inactive: Potency [1] | outcome [2] | Potency [3] | outcome [4] | Potency [5] | Potency [6] | outcome [7] | Potency [8] | outcome [15]
active: Potency [12] 23 µM and 39.9 µM

OCc1cccnc1
inactive: Potency [1] | outcome [2] | outcome [4] | Potency [5] | Potency [6] | outcome [7] | Potency [8] | outcome [15]

Cc1cccnc1
inactive: Potency [1] | outcome [2] | Potency [3] | Potency [5] | Potency [6] | outcome [7] | Potency [8] | Potency [9] | Potency [11] | Potency [12] | Potency [14] | outcome [15] | Potency [16]

c1c[nH]cn1
active: Potency [12] 84.4 µM
inactive: Potency [1] | outcome [2] | Potency [3] | Potency [5] | Potency [6] | Potency [17] | outcome [7] | Potency [8] | Potency [9] | Potency [14] | outcome [15]

C=C(C)C(=O)OCCOCCOCCOC(=O)C(=C)C
inactive: Potency [1] | outcome [2] | outcome [4] | Potency [5] | Potency [6] | outcome [7] | Potency [8] | Potency [9] | outcome [15] | Potency [16]
active: Potency [12] 22.5 µM and 31.7 µM | Potency [13] 40 µM | Potency [14] 40 µM and 28.3 µM
20 µM (active) and inactive: Potency [11]

CC(=O)CC(=O)Nc1ccccc1C
inactive: Potency [1] | outcome [2] | Potency [3] | Potency [5] | Potency [6] | outcome [7] | Potency [8] | Potency [9] | Potency [11] | Potency [12] | outcome [15] | Potency [16]
active: Potency [14] 39.9 µM

CCC(O)OC(O)CC (stereo not given)
inactive: Potency [1] | outcome [2] | Potency [3] | Potency [5] | Potency [6] | Potency [17] | outcome [7] | Potency [8] | Potency [9] | Potency [12] | Potency [13] | Potency [14] | outcome [15] | Potency [16]
36 µM (active) and inactive: Potency [11]

CC[C@H](C)C(=O)O[C@H]1C[C@@H](C)C=C2C=C[C@H](C)[C@H](CC[C@@H]3C[C@@H](O)CC(=O)O3)[C@H]21
24.7 µM (active) and inactive: Potency [9]
55.2 µM (active) and inactive: Potency [6]
active: Potency [18] 12.6 µM
36.1 µM (active) and inactive: Potency [11]
69.6 µM (active) and inactive: Potency [8]
inactive: Potency [1] | outcome [2] | Potency [5] | outcome [7] | Potency [14]

CC(C)CC(=O)CC(C)C
22.7 µM (active) and inactive: Potency [16]
inactive: Potency [1] | outcome [2] | Potency [5] | Potency [6] | Potency [17] | outcome [7] | Potency [8] | Potency [9] | Potency [11] | Potency [12] | Potency [13] | Potency [14] | outcome [15]

C[C@H]1C[C@H]2[C@@H]3CCC4=CC(=O)C=C[C@]4(C)[C@@]3(F)[C@@H](O)C[C@]2(C)[C@@]1(O)C(=O)CO
inactive: Potency [1] | outcome [2] | Potency [5] | Potency [6] | Potency [17] | outcome [7] | Potency [8] | outcome [15]
22.4 µM (active) and inactive: Potency [14]

CCCCCCCCCC
inactive: Potency [1] | outcome [2] | Potency [5] | Potency [6] | Potency [17] | outcome [7] | Potency [8] | Potency [9] | Potency [11] | Potency [14] | outcome [15] | Potency [16]
inactive and 79.6 µM (active): Potency [13]
inactive and 71 µM (active): Potency [12]

O=[N+]([O-])c1ccc(/C=C/c2ccc([N+](=O)[O-])cc2S(=O)(=O)O)c(S(=O)(=O)O)c1
inactive: Potency [1] | outcome [2] | Potency [5] | Potency [6] | Potency [17] | outcome [7] | Potency [9] | Potency [11] | Potency [12] | Potency [14] | outcome [15] | Potency [16]
active: Potency [13] 31.7 µM and 39.9 µM

CCc1ccc(CCOc2ccc(CC3SC(=O)NC3=O)cc2)nc1 (stereo not given)
inactive: Potency [1] | Potency [3] | outcome [4] | Potency [5] | Potency [6] | outcome [7] | Potency [8] | max activation [18] -8.65% | Potency [11] | Potency [12] | Potency [14] | outcome [15]
active: Potency [13] 31.7 µM and 30.9 µM

O=C(O)CC(C(=O)O)C(CC(=O)O)C(=O)O (stereo not given)
inactive: Potency [1] | outcome [2] | Potency [5] | Potency [6] | outcome [7] | Potency [8] | Potency [9] | Potency [11] | Potency [13] | outcome [15] | Potency [16]

N[C@@H](Cc1cc(I)c(Oc2cc(I)c(O)c(I)c2)c(I)c1)C(=O)O
inactive: Potency [1] | outcome [2] | Potency [5] | Potency [6] | Potency [17] | outcome [7] | Potency [8] | max activation [18] -0.369% | Potency [11] | Potency [12] | outcome [15] | Potency [16]

COc1ccc(Cl)cc1C(=O)NCCc1ccc(S(=O)(=O)NC(=O)NC2CCCCC2)cc1
inactive: Potency [1] | outcome [4] | Potency [5] | Potency [6] | outcome [7] | Potency [8] | Potency [11] | Potency [12] | Potency [14]
